Assay results: ChEMBL document CHEMBL3988442, “University of Dundee, Small-Polar-MMV Screening Library” (2021)
The campaign covered roughly 48,000 compounds. About 13,000 (27%) showed an effect of 50% or more. The list shows a part of the results.

Test system: Wolbachia pipientis
Assay: Anti-Wolbachia Cell-Based Screen
Type: functional
Parameters: scale not given: in the data most compounds retested in dose-response had high values
Details: 5 µM

Row | Structure (SMILES) | Percent Effect [%]
1 | COCCn1cc(C(=O)N2CCCC2c2cccs2)c2ccccc21 (configuration not stated) | 20.58
2 | CN(Cc1cnn(C)c1)C(=O)c1ccnc(OC2CCC2)c1 | -14.79
3 | Cc1nn(C)c(N(C)C)c1CNCc1ccccc1Cn1cncn1 | 3.483
4 | O=C(C1CCC1)N1CC[C@@H]2CN(Cc3cccnc3)S(=O)(=O)[C@@H]2CC1 | 102.5
5 | Cc1cc(-c2ccc(=O)n(C3CCN(C(=O)C4CC4)CC3)n2)c(C)o1 | 96.13
6 | N#Cc1ccc(N2CC3(CCN(c4nccs4)C3)C2)nc1.O=CO.O=CO | -6.647
7 | NC(=O)CCC(=O)N1CCc2[nH]nc(-c3ccc4c(c3)OCO4)c2C1 | -2.811
8 | CN(CCCNC(=O)CN1CCS(=O)(=O)CC1)c1ccccc1 | 9.575
9 | COCCN1CCC(CNC(=O)C2(c3ccc(F)cc3)CCC2)CC1 | 107
10 | COc1ccc(CCC(=O)Nc2cccnc2N2CCCC2)cc1Br | 3.443
11 | CCOc1ccc(Cl)c(C(=O)N2CCN(C(=O)OC)CC2)n1 | 106.5
12 | Clc1cncc(NCc2cccc(COC3CCOCC3)c2)n1 | -1.49
13 | COc1ccccc1N1CCC(N2CCOC(C(F)(F)F)C2)CC1 (configuration not stated) | 10.11
14 | CCNC(=O)N1CC[C@H]2CC(=O)N(C3CCCCC3)CC[C@H]2C1 | 0.2272
15 | Cc1[nH]nc(CCC(=O)N2CCCC(OCc3cccnc3)C2)c1C (configuration not stated) | 1.428
16 | Cc1noc(C)c1CCC(=O)N1CCCC(n2ccnc2C)C1 (configuration not stated) | -0.2444
17 | C[C@@H](NC(=O)c1cccnc1)c1onc(-c2ccccc2)c1C(=O)O | -0.5339
18 | Cc1ccc(C(C)N(C)Cc2nc3c(cnn3C)c(=O)[nH]2)cc1 (configuration not stated) | -5.253
19 | CCc1nc(CN2CCCC(N(C)CCc3cccs3)C2)no1 (configuration not stated) | 105.7
20 | Cc1noc(C)c1CN1CCC2(COCc3cnc(N(C)C)nc32)C1.O=C(O)C(F)(F)F (configuration not stated) | -6.223
21 | CN(C)CCO[C@H]1C[C@@H](O)C12CCN(c1ncccc1Cl)CC2 | -1.379
22 | Fc1ccc(CCC2CCCN(Cc3c[nH]cn3)C2)c(F)c1 (configuration not stated) | -3.071
23 | Cn1cccc1C(=O)N1C[C@@H]2C[C@@H](c3nc(C4CC4)cs3)O[C@@H]2C1.O=C(O)C(F)(F)F | 215.5
24 | O=C(CNC1CCc2ncnn2C1)N(C1=CCCCC1)C1CC1 (configuration not stated) | -15.4
25 | CCN(Cc1noc(C2CCC2)n1)C(=O)CCc1cc2n(n1)CCNC2 | -16.19
26 | CC(=O)Nc1nc(C(=O)NCCOc2ccccc2)cs1 | -21.48

Row | Structure (SMILES) | Percent Effect [%]
27 | CN(Cc1csc(-c2cccs2)n1)CC(O)CO (configuration not stated) | 2.949
28 | COc1ccc(-c2nnc(CN3CCCC3Cn3cncn3)o2)cc1 (configuration not stated) | 93.03
29 | Cc1ccc(C(=O)N2CCC3(CC2)c2ccccc2[C@@H](N)[C@@H]3O)c(=O)[nH]1 | 1.157
30 | CCOc1ccc(S(=O)(=O)NCc2cccnc2N(C)C)cc1 | -21.99
31 | COc1cnc(C2(O)CCN(C(=O)c3scnc3C)CC2)c(OC)n1 | 77.74
32 | CC(=O)N(C)CC(=O)Nc1ccc(C)cc1OCc1ccccc1 | 2.382
33 | Cc1cccc(-c2noc([C@@H]3C[C@@H](O)CN3C)n2)c1 | -0.5094
34 | CS(=O)(=O)c1ccc(OCCNCc2cccc(O)c2)cc1 | -6.003
35 | O[C@@]1(CNCCOc2ccccc2)CCCN2CCCC[C@@H]21 | -8.201
36 | COc1cccc(C(=O)N(C)C(C)c2c(C)n[nH]c2C)c1OC (configuration not stated) | -15.68
37 | CC1CN(C(=O)CN(Cc2ccccc2Br)C2CC2)CCO1 (configuration not stated) | 15.13
38 | Cc1cc(CN2CCc3c(CNc4ncccn4)cncc3C2)oc1C.Cl.Cl | 20.89
39 | O=C(NCc1nncn1C1CC1)C1(c2ccc(F)cc2)CCCC1 | -0.2127
40 | Cc1ccc2[nH]c(CN(C)c3cc(CCN)nc(C)n3)nc2c1 | 1.379
41 | CN1C[C@@H](N)C[C@H]1C(=O)N1CCC(CCCc2ccccc2)CC1 | 99.37
42 | Cc1sc2ncc(-c3ccnc(NC4CCN(C)CC4)n3)c(=O)n2c1C | 102.6
43 | Cc1oc(C)c(C(=O)NCc2cccc(NC(=O)CN(C)C)c2)c1C | 14.93
44 | O=C(O)C(F)(F)F.c1cnc(N2CCO[C@H]3CN(Cc4c[nH]cn4)C[C@H]32)cn1 | 2.338
45 | COCCOCCCC(=O)N1CCC(Cc2ccccc2OC)CC1 | -18.09
46 | COc1ccc(C(=O)N2CCN(CCO)CC2)c(F)c1 | 102.7
47 | Cc1ccc(N2CC[C@H](OCC3CC3)[C@@H]2Cc2cnn(C)c2)nn1 | 1.399
48 | CCOc1ccc(CNCCCn2ccnc2)cc1OC | -15.55
49 | Cc1nn(C)c(Cl)c1C1CCCN1c1ncnc2c1CCC2 (configuration not stated) | 16.41
50 | COCC(=O)N1CC[C@@H](O)[C@@H]1Cc1ccccc1 | -9.68
51 | CNc1ncc(C(=O)N2CC[C@@](O)(C3CCOCC3)[C@H](C)C2)cn1 | -7.674
52 | CCN(CC(=O)Nc1cc(C(C)(C)C)no1)Cc1ccc(Cl)s1 | 1.082

Row | Structure (SMILES) | Percent Effect [%]
53 | COc1ccc(CNC(=O)c2ccc(Br)cn2)cc1 | -6.814
54 | CC1CN(Cc2cccc(CN)c2)CCO1 (configuration not stated) | -7.811
55 | CN(Cc1noc(C2CC2)n1)C1CCN(CC(=O)N2CCOCC2)C1 (configuration not stated) | 87.19
56 | COc1cccc(COCC(=O)N2CCCC(N3CCCC3)CC2)c1 (configuration not stated) | -3.543
57 | CC(C)c1nnc(NCc2ccsc2)o1 | -7.753
58 | Cc1ccccc1-n1cc(-c2ccnc(NC(CO)C(C)C)n2)cn1 (configuration not stated) | -0.3825
59 | CCN(CC)C(=O)CCCNC(=O)c1csc(NC2CC2)n1 | -10.76
60 | COCCN1CCC2(CC1)COc1ccccc1S(=O)(=O)N(C)C2 | 110
61 | COCCN1C[C@H]2CN(C(=O)NC(C)C)CCN2C1=O | -4.801
62 | O=C(NCCCNc1ccccc1)c1scnc1Cl | 2.651
63 | CC1(C)OCC(CNC(=O)c2cnn(-c3cccc(Cl)c3Cl)c2N)O1 (configuration not stated) | 190.2
64 | CN(C)CCOCc1nnc2n1CCN(Cc1ccoc1)CC2.O=C(O)C(F)(F)F.O=C(O)C(F)(F)F | 88.27
65 | Cc1nc(CSCCC(=O)NCC(=O)NC(C)C)cs1 | 3.002
66 | CN(C)[C@@H]1COC[C@@H]2CN(Cc3ccc4c(c3)OCO4)C[C@@H]21.O=C(O)C(F)(F)F.O=C(O)C(F)(F)F | -14.92
67 | Cn1ccnc1CN1CCOC[C@H]1c1nc(C(C)(C)C)co1 | -3.783
68 | O=C(CCCc1cn[nH]c1)N1C[C@@H](CN2CCCC2)C[C@H](CO)C1 | -0.9744
69 | CN(Cc1ccccc1)CC1(O)CCCN(CCC2CCCCC2)C1=O (configuration not stated) | -12.81
70 | CC1(C)C[C@H](CCNC(=O)c2ccncc2)c2ccccc2O1 | 152.5
71 | O[C@@H]1C[C@@H](c2nc(-c3ccc(F)cc3)no2)N(C2CCOCC2)C1 | -13.07
72 | CC(=O)N1CCC(N2CCN3C(=O)N(Cc4ccccn4)C[C@H]3C2)CC1 | -4.667
73 | Cc1cc(C(=O)NS(=O)(=O)Cc2ccon2)c(C)n1C(C)C | 19.94
74 | CC(OCCCNC(=O)c1cccnc1O)c1ccccc1 (configuration not stated) | 95.41
75 | O=C(Nc1cccnc1)N1CCC(n2ccc(C(F)(F)F)n2)CC1 | -10.86
76 | CCC(CC)N1CCC(c2[nH]ncc2S(C)(=O)=O)C1 (configuration not stated) | 101.4
77 | CCOC(=O)N1CCN(CC(=O)Nc2ccc(F)cc2Cl)CC1 | -11.41
78 | CCOc1ccc(C#N)cc1NCC(=O)Nc1cc(F)ccc1F | -5.639

Row | Structure (SMILES) | Percent Effect [%]
79 | CCCN1CCN(Cc2nc3ccccc3[nH]2)[C@H]2CS(=O)(=O)C[C@H]21 | -8.969
80 | CCCn1cc(CNCC(c2ccc(C)s2)N2CCOCC2)cn1 (configuration not stated) | 19.75
81 | CC(NC(=O)CCc1nc(-c2nnc[nH]2)no1)c1ccc(F)cc1F (configuration not stated) | 1.12
82 | CC(=O)NC(C)CC(=O)NCc1cccnc1Oc1ccccc1C (configuration not stated) | -2.321
83 | O=C1NCCCCC1NC(=O)C1(Oc2ccc(Cl)cc2)CCNCC1 (configuration not stated) | 4.291
84 | O=C(c1csc(-c2ccco2)n1)N1CCN2CCCCC2C1 (configuration not stated) | -12.72
85 | O=C(Cn1cccnc1=O)NC(Cc1ccsc1)c1cccnc1 (configuration not stated) | 105
86 | CS(=O)(=O)N[C@@H]1CN(C(=O)c2cc3ccccc3s2)C[C@H]1O | 153.3
87 | COc1cnc(N2C[C@@H](CN3CCOCC3)[C@@H](CO)C2)nc1 | -6.772
88 | COc1ncccc1CN1C[C@H]2CCN(c3ccc(C)nn3)C[C@H]2C1.O=C(O)C(F)(F)F | 107.5
89 | O=C(CCC1CCN(Cc2ccncc2)CC1)Nc1ccccc1Cl | -2.559
90 | CCCC(=O)Nc1cc2c(cc1OC)NC(=O)CC2c1ccc(CC)o1 (configuration not stated) | 133.6
91 | COc1c(C2CCCN2Cc2c(C)noc2C)c(C)nn1C (configuration not stated) | -0.2322
92 | c1ccc(-c2cc(CN3C[C@@H]4CC[C@H](C3)N(CC3CCC3)C4)on2)cc1 | 10.47
93 | c1ccc(CCN2CCN(C3CCOC4(CCOCC4)C3)CC2)nc1 (configuration not stated) | 69.95
94 | CN(CCCNC(=O)N1CCCC1c1ccsc1)c1ccccn1 (configuration not stated) | 7.927
95 | COc1ccc(C(C)NC(=O)Cn2ccc(=O)n(C)c2=O)cc1F (configuration not stated) | 127.2
96 | O=C(O)C(F)(F)F.O=C(c1ccccc1)N1CCO[C@@H]2CN(c3cnccn3)C[C@@H]2C1 | -2.123
97 | Cc1ccnc(CC(C)N(C)c2cc(C3CCNCC3)nc(C)n2)c1 (configuration not stated) | 6.994
98 | Cc1noc(CN(C)c2nc(-c3ccco3)nc3c2CCN(C)CC3)n1 | 89.77
99 | CN(C)Cc1nnc(C2CCN(C(=O)CCc3cccs3)CC2)n1C | -18.7
100 | O=C(NCCc1ccccc1)N1CC[C@@H]2CNS(=O)(=O)[C@@H]2CC1 | -17.14
101 | CN1CCN(Cc2ccncc2)C(=O)C12CCN(Cc1ccsc1)CC2.O=C(O)C(F)(F)F.O=C(O)C(F)(F)F.O=C(O)C(F)(F)F | 58.8
102 | Cc1nc(COC(=O)c2cccc3c2OCCO3)cs1 | 117.7
